Assays:
[1] = biological target: T1, Mitogen-activated protein kinase 12 (Homo sapiens) (UniProt P53778); conditions: at 1 µM;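 further: values are averaged p38gamma kinase inhibition readings, compounds tested at 1 µM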
T1 sequence (whole entry): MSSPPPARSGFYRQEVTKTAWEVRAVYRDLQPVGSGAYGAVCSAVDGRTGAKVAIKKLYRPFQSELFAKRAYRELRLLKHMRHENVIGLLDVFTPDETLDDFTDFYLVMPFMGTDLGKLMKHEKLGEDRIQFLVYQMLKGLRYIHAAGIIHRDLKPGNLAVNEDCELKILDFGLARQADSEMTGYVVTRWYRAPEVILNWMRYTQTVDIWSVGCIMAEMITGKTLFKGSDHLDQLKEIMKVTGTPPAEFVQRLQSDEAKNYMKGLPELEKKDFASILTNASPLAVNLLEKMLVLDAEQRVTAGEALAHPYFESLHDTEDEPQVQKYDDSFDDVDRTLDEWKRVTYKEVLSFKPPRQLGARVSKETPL

[2] = biological target: SRSF protein kinase 1 (Homo sapiens) (UniProt Q96SB4); conditions: at 0.1 µM
Sequence of SRSF protein kinase 1 (Homo sapiens) (Q96SB4 whole entry, canonical isoform): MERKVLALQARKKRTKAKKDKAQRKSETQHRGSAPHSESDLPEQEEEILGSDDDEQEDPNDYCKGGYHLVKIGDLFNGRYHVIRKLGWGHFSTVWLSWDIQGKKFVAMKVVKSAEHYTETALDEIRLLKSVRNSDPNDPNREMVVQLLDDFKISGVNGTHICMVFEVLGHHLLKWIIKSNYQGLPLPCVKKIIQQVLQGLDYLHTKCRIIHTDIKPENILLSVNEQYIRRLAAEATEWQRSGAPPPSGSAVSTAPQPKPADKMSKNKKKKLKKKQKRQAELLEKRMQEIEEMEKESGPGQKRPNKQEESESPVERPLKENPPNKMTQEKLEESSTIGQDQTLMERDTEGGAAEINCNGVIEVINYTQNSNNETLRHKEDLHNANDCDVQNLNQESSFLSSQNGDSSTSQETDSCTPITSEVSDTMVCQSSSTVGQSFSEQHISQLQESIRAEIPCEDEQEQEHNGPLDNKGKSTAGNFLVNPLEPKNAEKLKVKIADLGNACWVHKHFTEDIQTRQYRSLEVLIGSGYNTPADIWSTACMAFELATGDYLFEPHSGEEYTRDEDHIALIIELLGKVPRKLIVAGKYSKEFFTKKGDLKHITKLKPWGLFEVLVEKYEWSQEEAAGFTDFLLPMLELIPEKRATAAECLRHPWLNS

[3] = biological target: SRSF protein kinase 1 (Homo sapiens) (UniProt Q96SB4); conditions: at 1 µM
[4] = biological target: Phosphatidylinositol 4,5-bisphosphate 3-kinase catalytic subunit alpha isoform (Homo sapiens) (UniProt P42336); conditions: at 0.1 µM
Sequence of Phosphatidylinositol 4,5-bisphosphate 3-kinase catalytic subunit alpha isoform (Homo sapiens) (P42336 whole entry, canonical isoform): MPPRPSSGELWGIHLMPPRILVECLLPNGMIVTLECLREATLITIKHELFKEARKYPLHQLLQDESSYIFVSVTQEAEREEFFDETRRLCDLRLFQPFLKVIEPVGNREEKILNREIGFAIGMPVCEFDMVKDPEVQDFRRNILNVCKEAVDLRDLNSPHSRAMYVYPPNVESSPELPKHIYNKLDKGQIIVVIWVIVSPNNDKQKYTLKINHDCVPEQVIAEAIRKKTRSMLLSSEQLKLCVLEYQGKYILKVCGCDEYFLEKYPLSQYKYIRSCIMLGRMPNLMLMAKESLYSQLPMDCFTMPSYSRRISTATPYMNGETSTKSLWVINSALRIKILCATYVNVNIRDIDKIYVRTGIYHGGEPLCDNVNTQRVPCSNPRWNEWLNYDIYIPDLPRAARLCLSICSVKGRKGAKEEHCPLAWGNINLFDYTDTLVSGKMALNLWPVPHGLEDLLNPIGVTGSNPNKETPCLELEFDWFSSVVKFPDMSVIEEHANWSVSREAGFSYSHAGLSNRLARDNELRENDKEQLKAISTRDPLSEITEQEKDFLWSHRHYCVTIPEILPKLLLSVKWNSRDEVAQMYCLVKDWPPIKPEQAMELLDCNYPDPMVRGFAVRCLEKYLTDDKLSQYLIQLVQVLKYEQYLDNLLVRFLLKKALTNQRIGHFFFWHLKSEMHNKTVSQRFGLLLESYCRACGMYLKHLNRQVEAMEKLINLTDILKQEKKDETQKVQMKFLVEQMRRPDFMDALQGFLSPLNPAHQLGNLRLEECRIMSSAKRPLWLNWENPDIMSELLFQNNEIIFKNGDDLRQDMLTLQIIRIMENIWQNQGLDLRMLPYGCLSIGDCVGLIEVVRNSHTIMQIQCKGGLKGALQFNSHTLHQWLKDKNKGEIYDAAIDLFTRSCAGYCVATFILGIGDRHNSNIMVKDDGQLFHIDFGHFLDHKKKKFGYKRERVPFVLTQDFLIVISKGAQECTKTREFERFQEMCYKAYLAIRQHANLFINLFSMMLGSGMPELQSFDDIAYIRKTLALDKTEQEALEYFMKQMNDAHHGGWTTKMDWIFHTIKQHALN

[5] = biological target: Phosphatidylinositol 4,5-bisphosphate 3-kinase catalytic subunit alpha isoform (Homo sapiens) (UniProt P42336); conditions: at 1 µM
[6] = biological target: T2, Phosphatidylinositol 4,5-bisphosphate 3-kinase catalytic subunit delta isoform (Homo sapiens) (UniProt O00329); conditions: at 0.1 µM
T2 sequence (whole entry): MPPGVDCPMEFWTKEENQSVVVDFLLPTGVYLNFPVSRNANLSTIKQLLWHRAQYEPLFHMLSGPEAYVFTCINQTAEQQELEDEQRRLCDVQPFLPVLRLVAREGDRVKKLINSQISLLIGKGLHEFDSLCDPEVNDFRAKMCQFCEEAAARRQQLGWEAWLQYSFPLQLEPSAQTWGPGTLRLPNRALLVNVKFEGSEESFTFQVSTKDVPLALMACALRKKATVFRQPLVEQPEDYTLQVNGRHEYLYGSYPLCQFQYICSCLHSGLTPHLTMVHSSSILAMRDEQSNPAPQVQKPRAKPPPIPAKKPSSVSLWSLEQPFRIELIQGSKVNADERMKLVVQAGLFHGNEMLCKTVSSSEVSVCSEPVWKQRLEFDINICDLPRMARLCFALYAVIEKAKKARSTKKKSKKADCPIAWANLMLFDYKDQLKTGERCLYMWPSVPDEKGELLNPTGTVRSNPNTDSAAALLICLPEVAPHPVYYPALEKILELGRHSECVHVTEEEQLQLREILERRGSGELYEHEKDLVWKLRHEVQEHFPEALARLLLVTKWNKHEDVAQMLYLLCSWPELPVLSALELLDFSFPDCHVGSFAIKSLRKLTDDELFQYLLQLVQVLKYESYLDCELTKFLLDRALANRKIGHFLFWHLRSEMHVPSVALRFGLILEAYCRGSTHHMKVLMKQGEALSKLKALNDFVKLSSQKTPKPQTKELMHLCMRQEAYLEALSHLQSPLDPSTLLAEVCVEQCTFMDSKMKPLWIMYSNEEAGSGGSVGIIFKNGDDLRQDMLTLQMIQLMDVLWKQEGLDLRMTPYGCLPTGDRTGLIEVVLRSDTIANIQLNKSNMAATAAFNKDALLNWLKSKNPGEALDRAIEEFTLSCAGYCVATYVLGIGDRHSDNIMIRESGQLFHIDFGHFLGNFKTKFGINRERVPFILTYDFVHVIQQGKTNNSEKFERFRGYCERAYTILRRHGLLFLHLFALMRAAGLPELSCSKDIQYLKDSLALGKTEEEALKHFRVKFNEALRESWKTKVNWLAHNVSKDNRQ

[7] = biological target: T2, Phosphatidylinositol 4,5-bisphosphate 3-kinase catalytic subunit delta isoform (Homo sapiens); conditions: at 1 µM
[8] = biological target: Phosphatidylinositol 4-kinase beta (Homo sapiens) (UniProt Q9UBF8); conditions: at 0.1 µM
Sequence of Phosphatidylinositol 4-kinase beta (Homo sapiens) (Q9UBF8 2-816 limits assumed): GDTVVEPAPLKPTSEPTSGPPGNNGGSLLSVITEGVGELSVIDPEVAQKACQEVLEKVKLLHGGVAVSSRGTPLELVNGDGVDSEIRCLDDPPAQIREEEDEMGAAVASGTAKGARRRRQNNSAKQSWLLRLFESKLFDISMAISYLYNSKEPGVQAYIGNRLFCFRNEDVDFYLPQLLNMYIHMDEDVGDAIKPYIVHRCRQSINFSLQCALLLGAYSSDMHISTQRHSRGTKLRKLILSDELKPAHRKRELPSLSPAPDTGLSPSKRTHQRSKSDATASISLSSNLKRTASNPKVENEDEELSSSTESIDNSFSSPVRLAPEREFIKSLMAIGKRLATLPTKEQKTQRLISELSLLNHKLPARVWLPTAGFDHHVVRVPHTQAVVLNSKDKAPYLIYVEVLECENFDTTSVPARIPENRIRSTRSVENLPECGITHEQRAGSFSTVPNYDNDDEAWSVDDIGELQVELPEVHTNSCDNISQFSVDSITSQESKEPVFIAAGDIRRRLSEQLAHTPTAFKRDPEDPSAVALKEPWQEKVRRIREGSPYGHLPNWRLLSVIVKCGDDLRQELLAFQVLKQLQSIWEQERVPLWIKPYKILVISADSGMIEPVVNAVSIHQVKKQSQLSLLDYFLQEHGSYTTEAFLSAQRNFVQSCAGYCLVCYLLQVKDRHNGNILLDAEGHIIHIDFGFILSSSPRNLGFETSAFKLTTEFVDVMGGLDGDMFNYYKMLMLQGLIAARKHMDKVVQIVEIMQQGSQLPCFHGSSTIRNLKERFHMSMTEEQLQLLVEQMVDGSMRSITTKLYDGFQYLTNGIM

[9] = biological target: Phosphatidylinositol 4-kinase beta (Homo sapiens) (UniProt Q9UBF8); conditions: at 1 µM
[10] = biological target: Sphingosine kinase 1 (Homo sapiens) (UniProt Q9NYA1); conditions: at 0.1 µM;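 further: mean percent inhibition of SPHK1 activity, measured within the GSK PKIS screening panel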
Sequence of Sphingosine kinase 1 (Homo sapiens) (Q9NYA1 whole entry): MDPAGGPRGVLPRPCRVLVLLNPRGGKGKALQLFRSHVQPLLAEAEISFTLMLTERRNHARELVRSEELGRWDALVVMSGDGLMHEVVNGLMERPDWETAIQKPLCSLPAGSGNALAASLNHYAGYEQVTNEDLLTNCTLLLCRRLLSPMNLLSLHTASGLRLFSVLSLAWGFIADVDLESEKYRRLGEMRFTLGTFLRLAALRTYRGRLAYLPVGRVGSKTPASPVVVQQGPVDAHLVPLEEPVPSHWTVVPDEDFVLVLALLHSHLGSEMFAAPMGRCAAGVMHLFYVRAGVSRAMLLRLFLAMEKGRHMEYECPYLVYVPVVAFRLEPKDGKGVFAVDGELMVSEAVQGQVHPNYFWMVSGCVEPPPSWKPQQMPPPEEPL

| SMILES | inhibition [1] [%] | inhibition [2] [%] | inhibition [3] [%] | inhibition [4] [%] | inhibition [5] [%] | inhibition [6] [%] | inhibition [7] [%] | inhibition [8] [%] | inhibition [9] [%] | inhibition [10] [%] |
| --- | --- | --- | --- | --- | --- | --- | --- | --- | --- | --- |
| COc1cc2ncn(-c3cc(OCc4ccccc4S(C)(=O)=O)c(C#N)s3)c2cc1OC | 2.63 | -1.91 | -1.66 | 3.16 | 3.95 | 2.67 | 3.41 | -5.13 | -1.46 | 0.08 |
| CC(C)c1ccc2c(c1)NC(=O)/C2=N/Nc1ccc(S(N)(=O)=O)cc1 | 0.63 | -0.89 | -0.94 | 0.32 | 1.8 | 0.64 | 0.71 | 0.05 | 0.24 | 0 |
| Nc1nccc(-c2c(-c3ccc(F)cc3)nn3cc(C(F)(F)F)ccc23)n1 | 1.01 | -0.96 | -1.1 | 0.15 | 0.75 | 0.55 | 0.3 | -4.79 | -4.51 | 4.09 |
| [O-][S+]1CCN(Cc2ccc(-c3ccc4ncnc(Nc5ccc(OCc6ccccc6)c(Cl)c5)c4c3)o2)CC1 | 1.59 | -1.34 | -2.79 | 1.57 | 0.92 | 0.92 | 2.1 | -2.13 | -0.85 | 1.88 |
| NS(=O)(=O)c1ccc(NC=C2C(=O)Nc3ccc4ncsc4c32)cc1 | 5.67 | -2.53 | -1.62 | 3.58 | 13.1 | 5.31 | 27.3 | -1.46 | 4.92 | 1.36 |
| Cc1ccc2c(-c3ccnc(Nc4ccc5c(c4)OCCO5)n3)c(-c3ccc(C(F)(F)F)cc3)nn2n1 | 0.43 | -1.35 | -3.21 | -1.09 | -0.65 | 0.68 | 0.76 | 6.55 | -2.49 | 0 |
| Nc1nccc(-c2c(-c3ccc(F)cc3)ncn2CCCN2CCOCC2)n1 | 3.58 | -1.35 | -2.36 | 3.59 | 3.13 | 0.42 | 3.48 | -8.25 | -2.19 | 2.43 |
| Cc1cc(Cl)cc2c1NC(=O)C2=NNc1ccc(S(N)(=O)=O)cc1 | 2.01 | -1.22 | 1.09 | 0.48 | 1.85 | 0.72 | 4.67 | -5.44 | 3.24 | 0.93 |
| COC(=O)Nc1nc2cc(Oc3ccc(NC(=O)Nc4cccc(Br)c4)cc3)ccc2[nH]1 | 1.52 | -2.5 | -2.45 | 0.99 | 8.57 | 1.03 | 7.1 | 0.03 | -5.6 | -1.27 |
| O=C(Nc1ccc(Oc2ccc3[nH]c(NC(=O)c4ccco4)nc3c2)cc1)Nc1cc(C(F)(F)F)ccc1F | 3.11 | -0.3 | 5.87 | -0.31 | 0.01 | 0.36 | 2.96 | 1.45 | 1.53 | 0.3 |
| Nc1ccc(C#Cc2cncnc2Nc2ccc(OCc3cccc(F)c3)c(Cl)c2)cc1 | 2.1 | -1.42 | -0.29 | 2.27 | 3.14 | 0.98 | 1.62 | 5.59 | 0.07 | 0.21 |
| ON=C1CCc2cc(-c3nc(C4CCNCC4)[nH]c3-c3ccncc3)ccc21 | 1 | -1.62 | -5.28 | -1.04 | 0 | 0.31 | 3.08 | 2.07 | -0.63 | -1.16 |
| O=S(=O)(CCOCc1ccc(-c2ccc3ncnc(Nc4ccc(OCc5cccc(F)c5)c(Cl)c4)c3c2)o1)c1ccccc1 | 4.2 | -2.76 | -1.54 | 1.05 | 12.9 | 0.99 | 10.1 | 0.56 | 0.4 | 1.08 |
| CN(C)CCCn1c(-c2nonc2N)nc2cnccc21 | 3.42 | -2.65 | -4.44 | 2.84 | 5.05 | 1.95 | 4.09 | 0.95 | 3.34 | 2.52 |
| CCS(=O)(=O)c1ccc(OC)c(Nc2ncc(-c3cccc(OC)c3)o2)c1 | 2.08 | -1.9 | -1.28 | 1.81 | 2 | 3.48 | 3.98 | 3.39 | -0.15 | -0.07 |
| CS(=O)(=O)CCNCc1nc(-c2ccc3ncnc(Nc4ccc(OCc5cccc(C(F)(F)F)c5)cc4)c3c2)cs1 | 2.12 | -2.46 | -3.03 | 1.85 | -0.47 | 0.76 | 3.63 | -0.59 | 0.33 | -1.19 |
| c1ccc(Cc2nc3ccc(Nc4ncnc5ccccc45)cc3[nH]2)cc1 | 0.6 | -1.1 | 1.41 | 3.03 | 4.64 | 1.66 | 0.62 | -0.98 | -1.72 | 1.07 |

From ChEMBL document CHEMBL1961873, “Compounds: GSK PKIS; Assays: Nanosyn kinase panel” (2012)
